Screening data deposited in PubChem by National Center for Advancing Translational Sciences (NCATS).
Shown are actives, neighbours in structure and some others; about 19% of the full set was active somewhere.
ELG1 repair inh: blocks ELG1-dependent DNA repair in HEK293T cells; AID 504467; 330,000 compounds, 2.3% hits; Potency, µM (top dose mostly 46.1 µM), for inactives: top-dose activity change, negative = inhibition, hits mostly inhibitors; HEK293T ELG1-luciferase reporter, luminescence, 16 h; DNA damage induced by 5-fluorouridine; also: potency is read from the fitted curve at half-maximal effect; nearly all actives have a fitted effect of over 55% in size
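Reporter activity after DNA damage by 5-fluorouridine is monitored. Compound-treated cells incubate 16 hr at 37 °C, then ONE-Glo is added for 30 min before luminescence reading.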
IL-1B inflam inh: blocks inflammasome-driven IL-1 beta release; THP-1 LPS/ATP IL-1B secretion, AlphaLISA, 16 h; active compounds read low; activity change, % at 57.5 µM; 360,000 compounds, 4.7% hits; in the data active = activity change below about -50%; inconclusive = mostly about -30% to -49%
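THP-1 cells pretreated 1 hr with compounds (up to 57.5 uM final), then stimulated with LPS (250 ng/mL final) plus ATP (1.25 mM final); secreted IL-1B measured by AlphaLISA after 16 hr, decreased signal indicating inhibition.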
TDP1 cell CPT: DT40-hTDP1 cell growth loss with CPT; chicken DT40 Tdp1-/-;hTDP1 cells + 20 nM CPT, ATP luminescence, 48 h; Potency, µM (titrated, usually from 46.2 µM), for inactives: at the top dose activity change, negative = growth inhibition, actives largely listed as inhibitors; 420,000 compounds, 12% hits; AID 686979; also: potency is read from the fitted curve at half-maximal effect; nearly all actives have a fitted effect of over 55% in size
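Cell growth measured by CellTiter-Glo luminescence after a minimum 48 h, 37 C compound exposure with 20 nM CPT in Tdp1-knockout DT40 cells stably expressing hTDP1, seeded 400/well; qHTS titration format.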
Giardia kill: Giardia lamblia killing. activity change, % at 7.66 µM, hits read low. Giardia lamblia trophozoite viability. 340,000 compounds, 0.15% hits. AID 540267; in the data active = activity change below about -80%; inconclusive = between about -30% and that limit;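 also: parasites exposed to compound for two days anaerobically before the ATP read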
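Giardia lamblia trophozoites (100 cells/well) were incubated with compounds for 48 h at 37 deg C under anaerobic conditions. Viability was read as ATP content by one-step luminescence after 15-30 min at room temperature.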
TDP1 cell noCPT: qHTS for Inhibitors of human tyrosyl-DNA phosphodiesterase 1 (TDP1): qHTS in cells in absence of CPT; DT40 Tdp1-/- hTDP1 cells, no CPT, ATP luminescence, 48 h; Potency, µM (titrated, usually from 46.2 µM), without a hit: at the highest dose activity change, negative = growth inhibition, hits mostly inhibitors; 420,000 compounds, 15% hits; also: potency is read from the fitted curve at half-maximal effect; nearly all actives have a fitted effect of over 55% in size
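Growth kinetics read by CellTiter-Glo luminescence after ≥48 hr at 37 °C. Cells: DT40 Tdp1-/- stably carrying human TDP1, 400 per well, compound exposure in the absence of CPT (DMSO vehicle).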
TDP1 inh: blocks human tyrosyl-DNA phosphodiesterase 1; Potency, µM (titrated, usually from 130 µM), inactives show at the highest dose activity change, negative = inhibition, actives largely listed as inhibitors; recombinant TDP1, AlphaScreen DNA substrate cleavage; AID 485290; 350,000 compounds, 0.28% hits; Q9NUW8; also: potency is read from the fitted curve at half-maximal effect; nearly all actives have a fitted effect of over 40% in size
Target sequence (Q9NUW8 whole entry, looked up): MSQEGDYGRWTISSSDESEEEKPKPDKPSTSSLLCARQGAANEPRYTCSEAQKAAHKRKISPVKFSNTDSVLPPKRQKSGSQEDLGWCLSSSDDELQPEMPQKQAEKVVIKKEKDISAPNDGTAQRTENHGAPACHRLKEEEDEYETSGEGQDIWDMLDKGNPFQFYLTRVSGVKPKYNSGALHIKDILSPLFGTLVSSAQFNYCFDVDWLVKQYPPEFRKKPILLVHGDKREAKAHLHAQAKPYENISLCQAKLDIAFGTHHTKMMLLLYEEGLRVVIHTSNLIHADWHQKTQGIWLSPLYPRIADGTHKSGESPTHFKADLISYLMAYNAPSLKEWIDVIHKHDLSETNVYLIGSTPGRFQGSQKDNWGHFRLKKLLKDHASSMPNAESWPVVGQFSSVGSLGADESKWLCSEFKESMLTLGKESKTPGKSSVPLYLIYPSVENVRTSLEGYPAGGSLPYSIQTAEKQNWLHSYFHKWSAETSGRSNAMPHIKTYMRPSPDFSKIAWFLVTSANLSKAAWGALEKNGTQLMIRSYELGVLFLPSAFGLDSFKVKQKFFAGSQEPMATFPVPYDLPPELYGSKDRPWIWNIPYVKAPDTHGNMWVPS
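Steps: enzyme plus compound, 15 min RT; add biotin/phosphotyrosine-FITC oligonucleotide (15 nM final), react 5 min; add donor/acceptor beads (10 ug/ml final), 10 min; read AlphaScreen. Tdp1 at 1 nM final.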
The depositor's hits bear a star; ? = inconclusive; / = no result given; ! = not confirmed by another sample; [ ] = remark or other dose. Unless noted, calls follow the shape of the dose curve; as a rule, active = well fitted curve in the direction sought with a large enough effect; inconclusive = small, poorly fitted or top-dose-only effect, or another doubt; inactive = no such curve, though single readings can be large; an effect the other way counts as inactive or inconclusive. % is scaled to controls: 0 for no effect and ±100 for the full control effect.

SMILES | ELG1 repair inh | IL-1B inflam inh | TDP1 cell CPT | Giardia kill | TDP1 cell noCPT | TDP1 inh
COc1cc(C(O)c2nc(/C=C/c3ccccc3)cs2)ccc1F (centres undefined) | / | 0 | 18µM* | / | ? | /
COc1ccc(NC(=O)c2ccc(-c3ccc(F)cc3)o2)cc1OC | / | -28 | 21µM* | / | 16µM* | /
CN1C(=O)c2ccccc2Sc2ccc(NC(=O)NC3CC3)cc21 | -18% | -1 | ? | 12 | ? | 2%
Cc1ccc(C)c(NC(=O)C(CC(C)C)N2Cc3ccccc3C2=O)c1 (centres undefined) | / | / | ? | / | ? | 5%
CCO[C@@H]1OC(C(=O)N2CCCCCCC2)=C[C@H](C2CCCCC2)[C@H]1CCCO | 16% | -26 | 13µM* | 4 | ? | 5%
Cc1c(C(=O)OC2CCC(C)CC2)[nH]c2c1C(=O)CC(c1ccccc1Cl)C2 (centres undefined) | / | / | 5.2µM* | / | 4.6µM* | 0%[12.3 µM]
Cc1cccc(C(=O)NNC(=S)NC(=O)c2ccccc2)c1 | / | ? | 18µM* | -25 | 21µM* | /
C[C@]12CC[C@@H]3c4ccc(OC(=O)c5ccccc5)cc4CC[C@H]3[C@@H]1CC[C@@H]2O | 16% | 17 | 15µM*! | 2 | 13µM*! | 3%
CCn1nnc2cc(C(=O)Nc3cc(C)ccc3C)ccc21 | / | / | ? | / | ? | 5%
Cc1noc(C)c1CN(C(=S)NC1CC2CCC1C2)c1ccccc1 (centres undefined) | ? | ? | ? | 3 | 23µM* | -2%
COc1ccc(-c2cc(C(=O)Nc3sc4c(c3C#N)CCCC4)c3ccccc3n2)cc1 | ? | -7 | -22% | 15 | ? | 0%
O=C(C[n+]1ccccc1Cl)c1ccccc1 | / | / | -8% | / | -26% | /
CCN1CCN(CC(=O)Nc2sc3c(c2C#N)CCC(C)C3)CC1 (centres undefined) | 14% | -4 | ? | 6 | 18µM* | 4%
COc1ccc(Cl)cc1NC(=O)CN(c1cc(C)cc(C)c1)S(=O)(=O)c1c(C)n[nH]c1C | / | / | ? | / | ? | 0%
Cc1ccc(-n2c(SCc3nc(-c4ccc(Cl)cc4)no3)nnc2-c2ccncc2)cc1 | / | / | 15µM* | / | 16µM* | 5%
C/C(=N/NC(=O)Cc1ccccc1)c1ccc(C)s1 | ? | -13 | 0% | -20 | -21% | -6%
COCCn1c(SCC(=O)c2ccc3c(c2)OCCO3)nnc1-c1ccoc1C | 4% | 21 | 15µM* | 5 | 10µM* | 7%
COc1ccc(CNC(=O)CN(C)Cc2ccccc2F)cc1OC | -28% | 33 | 5% | 14 | ? | 6%
O=C(Nc1ccccc1C(=O)O)c1ccc(NC(=O)c2ccc(Br)o2)cc1 | -13% | 42 | ? | 2 | ? | 2%
O=C(/C=C/c1ccc(Br)cc1)NC(=S)NNC(=O)c1ccco1 | ? | 39 | ? | 13 | 18µM* | 11%
O=C(NCCN1CCOCC1)C1(C(F)(F)F)C/C(=C/CCO)CCCO1 (centres undefined) | / | / | / | 15 | / | 5%
CCCOC(=O)CSc1nnc2ccc3ccccc3n12 | / | / | -1% | / | -9% | 2%
COc1ccc(F)cc1CN1CCN(CC(=O)Nc2ccccc2C(=O)NC2CC2)CC1 | 10µM* | -4 | ? | 10 | ? | 1%
Oc1ccc(/C=C/c2ccc3cccc(O)c3n2)cc1Br | ? | 38 | ? | -2 | ? | /
O=[N+]([O-])c1ccc2c(c1)-c1ccccc1C2O (centres undefined) | / | ? | ? | / | 13µM* | /
SMILES | ELG1 repair inh | IL-1B inflam inh | TDP1 cell CPT | Giardia kill | TDP1 cell noCPT | TDP1 inh
O=C(Nc1cc(S(=O)(=O)N2CCCCCC2)ccc1OCC(F)(F)F)c1ccc(=O)[nH]c1 | 23% | ? | -18% | -15 | -1% | -8%
COc1ccc(OCC(=O)NC(Cc2c[nH]c3ccccc23)C(=O)O)cc1 (centres undefined) | / | / | 5% | / | -10% | /
Cc1cccc(NC(=S)NNC(=O)c2ccccc2Br)c1 | ? | 9 | ? | -7 | ? | 11%
O=C(CNCC1(N2CCOCC2)CCCCC1)Nc1ccc(Cl)cc1 | 6% | -16 | -2% | 10 | -9% | 3%
Cc1[nH]c2ccccc2c1/C=C/c1ccnc2ccccc12 | / | / | 5.6µM* | / | 2.8µM* | /
Cc1c(C(=O)O)sc2nc(/C=C/c3ccccc3OC(F)F)[nH]c(=O)c12 | -3% | 18 | -7% | -10 | -5% | 71µM*
COc1ccc(CNCCC(c2ccc(OC(C)C)cc2)c2ccccc2OC)cc1OC (centres undefined) | ? | / | 8.2µM* | -5 | 10µM* | /
COc1cc2c(cc1OC)CN(c1nc(CN3CCCCC3)nc3sc4c(c13)CCCC4)CC2 | 23µM* | -11 | ? | 6 | ? | 1%
COc1ccc(-c2csc(=NCCO)n2-c2ccccc2)cc1 | ? | -74* | ? | -4 | 18µM* | /
CN1/C(=C\C=N\O)C(C)(C)c2ccccc21 | -2% | 22 | -29% | 9 | -25% | 9%
CCc1c(-c2ccc(Br)cc2)ncn1Cc1cccc(-c2ccccc2)c1 | / | -62* | 7.3µM* | / | 5.2µM* | /
COc1ccc(-c2noc(N3CCC(C(=O)Nc4ccc(OC)c(OC)c4)CC3)n2)cc1 | 11% | 7 | -2% | -2 | -13% | 4%
CNc1c(Br)cc(/C=C2\C=Cc3ccccc32)cc1Br | / | / | -9% | / | ? | /
O=C(c1ccc2c(c1)OCO2)C1CCCN(Cc2cn[nH]c2-c2cccc(F)c2)C1 (centres undefined) | ? | -92* | ? | 5 | ? | -2%
COc1ccc(NC(=O)CCCn2cnc3ccccc3c2=O)c(OC)c1 | ? | -19 | -11% | 13 | -13% | /
Fc1ccc(CSc2ccc3nnc(-c4cccnc4)n3n2)cc1 | 22% | ? | 16µM* | -11 | 16µM* | 2%
